Measurements taken from the supplement of paper PMC10338343.
± gives the standard deviation.

tested on: MILI (PIWIL2) piRISC loaded with L1MC piRNA (26 nt); assay: pre-steady-state target cleavage rate (min^-1); guide: L1MC piRNA 5'p-UAACUAAAUACUAUGCAAGCUGUAGG; MIWI and MILI are mouse PIWI proteins and EfPiwi is from a freshwater sponge; tags in brackets are library labels; higher = faster piRNA-guided slicing of the target; conditions: auxiliary factor: 500 nM mouse GTSF1
Method in brief: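 Active affinity-purified piRISC (1 nM) loaded with one synthetic guide was mixed with a transcribed, DNA-blocked target RNA library (0.1 nM), with or without 500 nM GTSF1 partner protein, in HEPES–potassium acetate buffer at 33 °C for 0–8 or 0–960 min. Uncleaved targets were sequenced, normalised to depth and to weakly complementary targets, and pooled across three trials, with k3 capped at 0.0001 min^-1. The pre-steady-state cleavage rate was determined with a burst-and-steady-state fit.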

Sequence	pre-steady-state target cleavage rate
UCCUGGAUCAGCUUGCAUAGUAAAAAGUAA	0.108 ± 0.021
UCCUGCUACAGCUUGCAUGAGUAUUUAGUUA	0.0058 ± 0.0041
UCCUGGAUGUCGUUGCAUAGUAUUUAGAUA	0.0436 ± 0.017
UCCUCCUACAGCUUGCAUAGAUAUUAGUUA	0.0125 ± 0.0045
UCCUGGAUGAGCUUGCAUUAGUAUUUAGUUA	0.00494 ± 0.0045
UCCUGGAUGUCCUUGCAUAGUAUUAUCAAA [g7:g19:cont:t1A]	0.0222 ± 0.0094
UCCUGCUACAGCUUGCUUAGUAUUUACUUA	0.11 ± 0.015
UCCUGGAUCAGCAAGCAUAGUAUUUAGAAA	0.101 ± 0.013
UCCUGGAUGUCGAACGUUAGUAUUUAGUA	< 0.0001
UCCUGGAUGUCGAUGACAUAGUAUUUAGUUA	0.015 ± 0.0059
UCCUGGAUGUCGAUACAUAGUAUUUAGUUA	0.0231 ± 0.0046
UCCUCCUACAGCUUGCUAAGUAUUUUCAAA	0.0625 ± 0.017
UCCUCCUACAGCUUGCAUCAGUAUUUAGUUA	0.0234 ± 0.0093
UCCUGGUACAGCUUGCAUAGUAUUAAGAAA	0.0213 ± 0.0097
UCCUGGAUGAGCUUGCAUAGUAUUUUGUAA	0.0267 ± 0.011
UCCUGGAUCUCCUUGCAUAGUAUUUACAAA	0.0872 ± 0.018
UCCUGGAUGAGGUUGCAUACUAUUUAGUUA	0.0167 ± 0.006
UCCUGGAUCUCCUUGCAUAGUAUUUUCAAA	0.0367 ± 0.0088

Sequence	pre-steady-state target cleavage rate
UCCUGGAUGUCGAUGCAUAGUAUUUAGCUUA	0.0496 ± 0.014
UCCUGGAACAGCUUGCAAAGUAUUUACAAA	0.0328 ± 0.01
UCCUGGAACAGCUUGCAUACUAUUUACAAA	0.0166 ± 0.0064
UCCUGCUACAGCUUGCAUAGAUUUUUCAAA	0.0091 ± 0.0044
UCCUGGAUCAGCUUGCUAUAGUAUUUAGUUA	0.0101 ± 0.0052
UCCUGGAUGUCCUUGCAUAGUAUUUUCUAA	0.0134 ± 0.0068
UCCUGGAUCAGCUUCGUUAGUAUUUAGUAA	0.02 ± 0.0056
UCCUGGAUGUGCUUGGAUAGAAUUUAGUUA	0.00729 ± 0.0047
UCCUGGAUCAGCUUGCAUAGCUAUUUAGUUA	0.00402 ± 0.004
UCCUGGUUGAGCUUGCAUAGUAUUUACAAA	0.0198 ± 0.0068
UCCUGGAACUGCUUGCAUAGUAUUUUCAAA	0.0118 ± 0.0046
UCCUGGUACAGGUUGCAUAGUAAUUAGUUA	0.325 ± 0.041
UCCUGGAACAGCUUGCAUAGUAAUUACUUA	0.023 ± 0.0082
UCCUCCUACAGCUUGCAAUGUAUUUUCAAA	0.0219 ± 0.0065
UCCUGGUACAGCUUGCAUAGUAUAUAGAAA	0.0845 ± 0.028
UCCUGGAACAGCUUGCAUAUGUAUUUAGUUA	0.00424 ± 0.0037
UCCUGGAUGUCGUUGACAUAGUAUUUAGUUA	0.0142 ± 0.0054
UCCUGGAUCAGCUUCGUUAGUAUUUAGUUA	0.0434 ± 0.0096

same assay, conditions: auxiliary factor: none (no GTSF1)

Sequence	pre-steady-state target cleavage rate
UCCUGGAUGUCGAACCAUAGUAAAAAGUUA	< 0.0001
UCCUGGAUGUCGUUCCUUAGUAUUUAGUUA	< 0.0001
UCCUGGAUGUCGAACCAAAGUAAUUAGUUA	< 0.0001
UCCUGGAUCAGCUACCAUAGUAUUUUCAAA	< 0.0001
UCCUGGUACAGGUUGCAUAGUAAUUAGUUA	0.00664 ± 0.0029
UCCUGGAUCAGCUUCGUUAGUAUUUAGUUA	0.00279 ± 0.0024
